# Results as given in PubChem BioAssay AID1529 (NMMLSC, 2009).
# Hit rate of the full screen: of about 290,000 compounds, about 4,200 (1.4%) were called active. This is one part of a sample in which actives are shown more often than they occur.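 How the source made its calls: active means binding response more than 3 SD above or below the average of its plate-row segment, actives on both sides; inconclusive means wells at one plate position flagged as instrument error; inactive means the rest.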
# Molecular target: Mitogen-activated protein kinase kinase kinase 3 (Homo sapiens) (UniProt Q99759)
# Test: modulators of MEKK3-MEK5 PB1 binding, primary screen, biochemical, wildtype MEKK3, multiplex bead flow cytometry, Alexa488-MEK5 (AID 1529);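 further: Alexa488 bead fluorescence after subtracting the streptavidin-only scavenger bead signal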
# Settings: bead-based flow cytometry, Alexa488-MEK5 binding to MEKK3; at 10 µM; actives lie on both sides; 0 = blocked by unlabeled MEK5, 100 = vehicle
# Chain of Mitogen-activated protein kinase kinase kinase 3 (Homo sapiens) (Q99759 whole entry, looked up): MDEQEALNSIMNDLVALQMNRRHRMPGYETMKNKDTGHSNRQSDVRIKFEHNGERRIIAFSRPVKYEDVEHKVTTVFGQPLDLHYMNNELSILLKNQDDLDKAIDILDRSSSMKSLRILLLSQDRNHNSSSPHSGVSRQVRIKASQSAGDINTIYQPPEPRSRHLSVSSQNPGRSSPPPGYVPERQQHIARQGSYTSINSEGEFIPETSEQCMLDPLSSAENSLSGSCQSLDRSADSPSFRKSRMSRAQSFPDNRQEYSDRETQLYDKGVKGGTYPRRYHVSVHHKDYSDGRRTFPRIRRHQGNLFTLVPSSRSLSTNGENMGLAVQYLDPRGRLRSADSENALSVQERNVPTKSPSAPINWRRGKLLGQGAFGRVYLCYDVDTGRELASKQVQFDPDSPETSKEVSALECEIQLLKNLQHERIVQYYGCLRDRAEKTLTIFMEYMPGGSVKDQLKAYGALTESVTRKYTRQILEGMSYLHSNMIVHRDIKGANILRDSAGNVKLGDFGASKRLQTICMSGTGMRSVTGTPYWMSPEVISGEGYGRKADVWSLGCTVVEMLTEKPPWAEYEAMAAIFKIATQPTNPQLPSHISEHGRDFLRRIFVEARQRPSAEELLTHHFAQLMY
row,SMILES,binding response (% of control)
1,CCN(CC)CCOCCOc1ccc(Cl)c2ccccc12,3% [inhibitor] (active)
2,Cc1cc(OCCOc2cccc3cccnc23)c(C)cc1Cl,101% (inactive)
3,Cc1ccc(C(=O)N/C(=C/c2cccnc2)C(=O)O)cc1,95% (inactive)
4,CC(C)c1ccc(C(=O)NCCCc2ccccc2)cc1,2% [inhibitor] (active)
5,CCOc1ccccc1CNS(=O)(=O)c1cc(-c2cc(C)no2)ccc1C,96% (inactive)
6,O=C(O)C1=NN(c2c(F)c(F)cc(F)c2F)C(=O)CC1,95% (inactive)
7,Cc1ccc(CN(C)Cc2cc(=O)oc3cc(C)c(Cl)cc23)cc1,109% (inactive)
8,O=C(CCCOc1ccccc1)Nc1cccc(C(=O)O)c1,106% (inactive)
9,O=C(OCc1ccc([N+](=O)[O-])cc1)C1CC(=O)N(Cc2ccccc2Cl)C1 (stereo not drawn),100% (inactive)
10,Cc1onc(-c2ccccc2Cl)c1C(=O)NCCn1ccc2ccccc21,98% (inactive)
11,CCn1cc(CN2CCN(CC(C)(C)C)C(CCO)C2)c2ccccc21 (stereo not drawn),107% (inactive)
12,COc1ccc(S(=O)(=O)N2CCOC2CNC(=O)C(=O)NCc2ccc(F)cc2)cc1 (stereo not drawn),98% (inactive)
13,COc1ccccc1CN1CCCC(N2CCN(c3ccc(F)cc3)CC2)C1 (stereo not drawn),104% (inactive)
14,CCn1c(NC(=O)c2ccccc2)c(-c2cccs2)c(=O)c2ccccc21,82% [inhibitor] (active)
15,C=CCC1(C(=O)N(C)Cc2ccccc2)CCN(C(=O)OC(C)(C)C)CC1,97% (inactive)
16,CCCCCC(O)(CCN1CCCCC1)c1ccccc1 (stereo not drawn),104% (inactive)
17,O=C(O)CSc1nnc(-c2ccc3c(c2)OCO3)n1-c1ccccc1,103% (inactive)
18,Cc1cccc(N2CCN(S(=O)(=O)c3ccc(-c4cc(C)no4)s3)CC2C)c1 (stereo not drawn),97% (inactive)
19,CCOc1ccc(NC(=O)Nc2cc(C)ccc2OC)cc1,71% [inhibitor] (active)
20,COc1ccc(C2CC(=O)Nc3cc(C)c(C)cc32)c(OC)c1OC (stereo not drawn),0% [inhibitor] (active)
21,CC1CN(C(=O)c2ccccc2NS(=O)(=O)c2cccc([N+](=O)[O-])c2)CC(C)O1 (stereo not drawn),131% (active)
22,CC(=O)Nc1ccc(NC(=S)NC(=O)c2ccc([N+](=O)[O-])c(C)c2)cc1,97% (inactive)
23,Cc1cc(/C=C2/C(=N)N3C(=NC2=O)SN=C3S(C)(=O)=O)c(C)n1-c1ccccc1,96% (inactive)
24,CC(=O)N(c1ccc2oc(=O)sc2c1)S(=O)(=O)c1ccc(C)cc1,103% (inactive)

row,SMILES,binding response (% of control)
1,O=S(=O)(c1ccccc1)N(Cc1cccc(F)c1)c1ccccc1,99% (inactive)
2,Cc1ccc2occ(/C=N/NC(=O)c3ccccc3C)c(=O)c2c1,104% (inactive)
3,CCc1ccc(N(CC(=O)Nc2sc3c(c2C(=O)OC)CCCC3)S(C)(=O)=O)cc1,92% (inactive)
4,Cc1ccc2c(C)c(C(=O)N3CCN(c4ccncc4)CC3)oc2c1C,106% (inactive)
5,COc1ccc(C(=O)O/N=C(\N)c2ccccn2)cc1[N+](=O)[O-],107% (inactive)
6,O=C(O)CCCC(=O)Nc1ccc(Oc2cccc(C(F)(F)F)c2)nc1,131% (active)
7,COC(=O)c1nc2n(n1)C(c1ccc([N+](=O)[O-])cc1)C(C(=O)Nc1ccc(Cl)cc1)=C(C)N2 (stereo not drawn),139% (active)
8,CC(C)C(=O)N1c2ccccc2NC2=C(C(=O)CCC2)C1c1ccc(N(C)C)cc1 (stereo not drawn),129% (active)
9,CCOC(=O)c1c(Cc2ccc(Cl)cc2)c[nH]c1C,136% (active)
10,C=CCSc1nnc2c(n1)-c1cccc3cccc-2c13,104% (inactive)
11,O=C(O)CC(Cc1ccccc1)C(=O)Nc1ccc([N+](=O)[O-])cc1 (stereo not drawn),128% (active)
12,CCC/C(O)=C1\C(=O)CC(C)(C)CC1=Nc1ccccc1OC,102% (inactive)
13,COCCNC(=O)CCCn1c(=O)c2ccccc2n(Cc2cccc([N+](=O)[O-])c2)c1=O,101% (inactive)
14,CCc1ccc2nc3sc(C(=O)Nc4nnc(CC)s4)c(N)c3cc2c1,103% (inactive)
15,CC1(C)OC(=O)N2CCc3ccccc3C21C (stereo not drawn),129% (active)
16,COc1ccc(/C=C/C(=O)OCC(=O)Nc2cccc(Oc3ccccc3)c2)c(OC)c1,106% (inactive)
17,Cc1ccc2c(c1)N(C(=O)CCC(=O)NCc1cccnc1)CCO2,100% (inactive)
18,Cc1[nH][nH]c(=O)c1C(c1ccc(-c2ccc(Cl)cc2)o1)c1c(C)[nH][nH]c1=O,95% (inactive)
19,COc1ccc(OCCC(=O)c2ccc(OC)cc2)cc1,102% (inactive)
20,CCC(=O)N1c2ccccc2NC2=C(C(=O)CCC2)C1c1ccco1 (stereo not drawn),94% (inactive)
21,O=C(c1cccc([N+](=O)[O-])c1)N1CCN(C(=O)c2ccco2)CC1,100% (inactive)
22,CCc1nnc(NC(=O)CCN(c2ccc(C)cc2)S(=O)(=O)c2ccccc2)s1,108% (inactive)
23,COc1ccc(NC(=O)CS(=O)(=O)c2ccccc2)cc1,105% (inactive)
24,COc1cc(/C=N/NC(=O)CNC(=O)c2ccncc2)ccc1OC(C)=O,105% (inactive)
